Among the data in PubChem BioAssay (NCATS) are Potency values, retold here.

Holding throughout (assay): qHTS profiling for inhibitors of Plasmodium falciparum proliferation (AID 504749); also: nearly all actives have a fitted effect of over 60% in size
Holding throughout (conditions): P. falciparum in erythrocytes, SYBR Green DNA, 72 h; series mostly up to 28.7 µM
On the technique in general: qHTS replaces the single test concentration by a dilution series.

In assay [1] the test system is AA1029. An outline of the steps:
(§1)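 Readout was DNA-dye fluorescence from lysed cultures, ex 485/em 535 nm. Parasitized red cells had grown 72 h with compound; data scaled between 0.29 uM artemisinin and DMSO wells and corrected using vehicle-only plates.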

Assay [2] deals with AS120. Summed up: as §1
The subject of assay [3] is C2A. An outline of the steps: as §1
The test system of assay [4] is CP201. An outline of the steps: as §1
The test system of assay [5] is CP203. An outline of the steps: as §1
Assay [6] has as its system CP237. Summed up: as §1
Assay [7] concerns CP250. Summed up:
as §1

For assay [8], the system named is CP256. An outline of the steps:
as §1

Assay [9] deals with CP268. An outline of the steps: as §1
In assay [10] the test system is CP305. Summed up:
as §1

In assay [11] the test system is CP315. Summed up:
as §1

Assay [12] relates to CP325. Summed up: as §1
Assay [13] has as its system DIV30. An outline of the steps:
as §1

Assay [14] has as its system HB3. An outline of the steps: as §1
For assay [15], the system named is JCK. Summed up:
as §1

In assay [16] the test system is N140. An outline of the steps:
as §1

Assay [17] relates to P94_40. Summed up:
as §1

In assay [18] the test system is PAD. An outline of the steps: as §1
For assay [19], the system named is SC27B. Summed up: as §1
In assay [20] the test system is TAB113. An outline of the steps:
as §1

Molecules are shown by their SMILES. Inconclusive results are not listed. Active and inactive are the calls of the source. Calls follow the shape of the dose curve; as a rule, active = well fitted inhibition curve with a large enough effect; inconclusive = small, poorly fitted or top-dose-only effect; inactive = flat fitted curve, though single readings scatter.
Potency is read from the fitted curve at half-maximal effect.

As for `CC(CN1CC(=O)NC(=O)C1)N1CC(=O)NC(=O)C1` (stereo not given), the Potency entry in assay [1], in assay [2], in assay [3], in [4], in [5] and in assay [6] was “inactive” throughout. Also, the Potency result in assay [7], in assay [8], in [9], in assay [10], in assay [11] and in assay [12] was “inactive” each time. The Potency entry in assay [13], in assay [14], in assay [15], in [16], in [17] and in [18] was “inactive” in each case. The Potency result in assay [19] and in [20] was “inactive” throughout.
`C=C1/C(=C\C=C2/CCC[C@]3(C)[C@@H]([C@H](C)/C=C/[C@@H](O)C4CC4)CC[C@@H]23)C[C@@H](O)C[C@@H]1O`: the Potency entry in [1], in [3], in assay [4], in [5], in assay [6] and in [8] was “inactive” in each case. The Potency result in assay [9], in assay [10], in [11], in assay [12], in assay [13] and in assay [14] was “inactive” each time. Further, the Potency result in assay [15], in assay [16], in assay [18], in assay [19] and in assay [20] was “inactive” each time.
Turning to `CC1(C)SC2[C@@H](N=CN3CCCCCC3)C(=O)N2[C@H]1C(=O)O` (stereo not given in full), the Potency entry in assay [1], in [2], in assay [3], in [4], in assay [5] and in assay [6] was “inactive” in each case. The Potency entry in assay [7], in assay [9], in [10], in [11], in assay [12] and in [13] was “inactive” throughout. Moreover, the Potency entry in assay [14], in [15], in assay [16] and in assay [19] was “inactive” throughout.
`CC1(C)O[C@@H]2C[C@H]3[C@@H]4CCC5=CC(=O)C=C[C@]5(C)[C@H]4C(O)C[C@]3(C)[C@]2(C(=O)CO)O1` (stereo not given in full): the Potency result in assay [3], in assay [4], in assay [5], in assay [7], in assay [8] and in assay [9] was “inactive” throughout. The Potency entry in assay [10], in [12], in [13], in assay [14], in [15] and in assay [17] was “inactive” in each case. Besides, the Potency result in assay [20] was “inactive”. In addition, in [16], the Potency is 11.2 µM (active).
On to `CC(C)(C)NC[C@H](O)CSc1nc(-c2ccc(C(N)=O)s2)cs1`, for which the Potency result in assay [1], in [2], in [3], in assay [4], in assay [5] and in assay [6] was “inactive” in each case. Also, the Potency entry in assay [7], in [8], in [9], in [10], in assay [11] and in assay [12] was “inactive” each time. The Potency entry in assay [13], in assay [14], in assay [15], in [16], in [17] and in assay [18] was “inactive” each time. In addition, the Potency entry in assay [19] was “inactive”.
For `C[C@]12C=CC(=O)N[C@@H]1CC[C@@H]1C2CC[C@]2(C)C(C(=O)Nc3cc(C(F)(F)F)ccc3C(F)(F)F)CC[C@@H]12` (stereo not given in full), the Potency entry in assay [1], in assay [2], in [3], in assay [4], in assay [5] and in [7] was “inactive” in each case. The Potency entry in assay [8], in [12], in assay [13], in [16], in [17] and in assay [18] was “inactive” throughout. For the same compound, the Potency entry in assay [19] and in assay [20] was “inactive” each time. For the same compound, the Potency in [6] was 5.01 µM (active).
As for `CC(=O)CC(c1ccccc1)C1C(=O)Oc2ccccc2C1=O` (stereo not given), the Potency entry in assay [1], in [2], in [3], in assay [4], in assay [5] and in [6] was “inactive” each time. Also, the Potency entry in [7], in assay [8], in assay [9], in [10], in assay [11] and in assay [12] was “inactive” each time. For the same compound, the Potency entry in assay [13], in assay [14], in [15], in assay [16], in assay [17] and in assay [18] was “inactive” each time. Besides, the Potency result in assay [19] and in assay [20] was “inactive” throughout.
As for `COc1ccc(S(=O)(=O)N2c3ccc(Cl)cc3[C@](O)(c3ccccc3Cl)[C@@H]2C(=O)N2CCC[C@H]2C(N)=O)cc1OC`, the Potency entry in assay [3], in assay [4], in assay [5], in assay [7], in [8] and in assay [9] was “inactive” in each case. The Potency entry in [10], in assay [11], in assay [12], in assay [13], in [14] and in [15] was “inactive” throughout. Also, the Potency entry in assay [20] is “inactive”.
Take `CC1=C(c2ccc(NN=C(C#N)C#N)cc2)NNC(=O)C1`: the Potency entry in assay [1], in assay [2], in assay [3], in [4], in [5] and in assay [6] was “inactive” each time. Moreover, the Potency entry in [7], in [8], in assay [9], in assay [10], in assay [11] and in [12] was “inactive” each time. Further, the Potency entry in assay [13], in assay [14], in assay [15], in assay [16], in [17] and in assay [18] was “inactive” in each case. Also, in [19], the Potency result is “inactive”.
Turning to `OC[C@@H](O)C(O[C@@H]1O[C@@H](CO)[C@H](O)[C@H](O)[C@H]1O)[C@H](O)[C@@H](O)CO` (stereo not given in full), the Potency entry in [1], in assay [2], in [4], in assay [5], in [6] and in assay [7] was “inactive” each time. Further, the Potency entry in assay [8], in assay [9], in [10], in assay [11], in [12] and in assay [13] was “inactive” in each case. The Potency entry in assay [14], in assay [15], in assay [16], in [17], in assay [18] and in [19] was “inactive” in each case. Moreover, in assay [20], the Potency entry is “inactive”.
Turning to `COc1ccc(C(=O)/C(Br)=C/C(=O)O)cc1`, the Potency result in assay [1], in [3], in assay [4], in [5], in assay [6] and in assay [7] was “inactive” each time. For the same compound, the Potency entry in [8], in assay [9], in assay [11], in assay [12], in [14] and in assay [15] was “inactive” in each case. In addition, the Potency entry in assay [16], in assay [17] and in [18] was “inactive” throughout.
For `CC1OC(OC2C(O)CC(OC3C(O)CC(OC4CCC5(C)C(CCC6C5CCC5(C)C(C7=CC(=O)OC7)CCC65O)C4)OC3C)OC2C)CC(O)C1O` (stereo not given), the Potency entry in assay [1], in assay [2], in assay [3], in assay [4], in [5] and in assay [7] was “inactive” each time. Also, the Potency result in [8], in assay [9], in assay [10], in assay [11], in assay [12] and in assay [13] was “inactive” each time. The Potency result in assay [15], in assay [16], in assay [17], in assay [18], in [19] and in [20] was “inactive” each time.
